An excerpt weighted towards active compounds, which were near 1.8% of everything screened.
KAT2A inh: blocks human GCN5L2 histone acetyltransferase; Potency, µM (top dose mostly 58.9 µM), without a hit: at the highest dose activity change, negative = inhibition, actives largely listed as inhibitors; 390,000 tested, 0.21% active; GCN5L2 HAT assay, ThioGlo1 CoA-SH fluorescence; AID 504327; Q92830; note: potency is the fitted concentration of half-maximal effect; % is set by controls: 0 for no effect and ±100 for the full control effect
Target sequence (Q92830 whole entry, looked up): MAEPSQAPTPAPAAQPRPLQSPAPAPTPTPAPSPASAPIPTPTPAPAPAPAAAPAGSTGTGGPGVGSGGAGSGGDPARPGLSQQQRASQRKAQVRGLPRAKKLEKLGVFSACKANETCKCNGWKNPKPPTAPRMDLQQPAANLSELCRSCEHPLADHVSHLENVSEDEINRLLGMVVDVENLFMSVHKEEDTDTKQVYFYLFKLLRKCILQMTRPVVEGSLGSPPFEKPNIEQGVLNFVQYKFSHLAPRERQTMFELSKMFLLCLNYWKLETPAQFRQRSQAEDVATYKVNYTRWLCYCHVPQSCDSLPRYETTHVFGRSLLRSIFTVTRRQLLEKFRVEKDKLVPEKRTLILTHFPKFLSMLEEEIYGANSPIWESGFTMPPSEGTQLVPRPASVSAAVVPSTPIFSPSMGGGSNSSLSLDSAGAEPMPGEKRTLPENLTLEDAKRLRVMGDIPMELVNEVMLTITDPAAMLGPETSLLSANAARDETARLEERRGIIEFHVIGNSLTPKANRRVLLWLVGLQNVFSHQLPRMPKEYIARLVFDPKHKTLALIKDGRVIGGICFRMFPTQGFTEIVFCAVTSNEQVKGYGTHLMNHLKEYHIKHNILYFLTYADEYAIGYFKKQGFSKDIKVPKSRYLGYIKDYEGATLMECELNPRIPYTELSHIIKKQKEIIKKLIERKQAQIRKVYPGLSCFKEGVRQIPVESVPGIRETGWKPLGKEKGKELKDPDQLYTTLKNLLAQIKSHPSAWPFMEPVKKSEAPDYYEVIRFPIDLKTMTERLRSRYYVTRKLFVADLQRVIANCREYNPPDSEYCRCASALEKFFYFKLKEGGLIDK
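Titration-based screen in which CoA formation is detected via maleimide probe ThioGlo1 (50uM) turning fluorescent on thiol reaction; substrates H3(1-25) 75uM and acetyl-CoA 70uM, GCN5L2 20nM, 20 min incubation at room temperature.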
TrxR1 substrate: substrates of rat thioredoxin reductase 1 | purified TrxR1 substrate turnover, NADPH consumption readout | 390,000 tested, 0.01% active | O89049 | Potency, µM (highest dose often 114 µM), for the others: top-dose activity change, negative = substrate turnover | AID 588456; note: potency is the fitted concentration of half-maximal effect; % is set by controls: 0 for no effect and ±100 for the full control effect; nearly all actives have a fitted effect of over 50% in size
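Rat TrxR1, dispensed at 90 nM, was prereduced with 400 uM NADPH (final) for 5 min at ~22 deg C, then incubated with compound 15 min before 400 uM selenite. A first-read NADPH fluorescence drop versus no-compound background flagged substrates.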
rTrxR1 inhibitor: inhibitors of rat thioredoxin reductase 1 | O89049 | recombinant rTrxR1, NADPH fluorescence consumption, selenite substrate | Potency, µM (highest dose often 114 µM), without a hit: at the top dose activity change, negative = inhibition, actives largely listed as inhibitors | 390,000 tested, 1% active; note: potency is the fitted concentration of half-maximal effect; % is set by controls: 0 for no effect and ±100 for the full control effect; nearly all actives have a fitted effect of over 65% in size
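Rat TrxR1 (90 nM in the dispensed reagent) was pre-reduced with 400 uM NADPH for 5 min at room temperature, then incubated with compound for 15 min. After 400 uM selenite was added, NADPH fluorescence (Ex 340/Em 450 nm) was followed for 8 min.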
VDR inhibitor: vitamin D3 receptor (human) inhibition; Potency, µM, without a hit: max response, negative = inhibition, usual class: inhibitors; 400,000 tested, 0.93% active; VDR-SRC2-3 peptide fluorescence polarization, 2 h; P11473; AID 504847; note: potency is the fitted concentration of half-maximal effect; % is set by controls: 0 for no effect and ±100 for the full control effect
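After 23 nl compound addition and a short centrifugation, plates sat for 2 hours at ambient temperature; polarization of fluorescence then indicated loss of VDR binding to peptide SRC2-3.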
USP1-UAF1 confirm: validation of human USP1/UAF1 inhibitors; shares compounds with VDR inhibitor; Ub-Rhodamine cleavage, fluorescence kinetic read; Potency, µM (highest dose often 56.8 µM), for inactives: at the highest dose activity change, negative = inhibition, most hits filed as inhibitors; 50 tested, 50% active; AID 540327
VDR inh confirm: inhibits human vitamin D receptor, primary hit validation | AID 602199 | shares compounds with VDR inhibitor | VDR-coactivator inhibition assay, qHTS confirmation | Potency, µM, actives largely listed as inhibitors | 840 tested, 89% active; note: potency is the fitted concentration of half-maximal effect
VDR FP fluor: VDR (human) coactivator binding inhibition, fluorescein polarization; shares compounds with VDR inhibitor; VDR-coactivator binding, fluorescein fluorescence polarization; Potency, µM (series often up to 57.1 µM), for the others: top-dose activity change, negative = inhibition, hits mostly inhibitors; 840 tested, 48% active; AID 602200; note: potency is the fitted concentration of half-maximal effect
VDR bla reporter: confirmation of human vitamin D receptor inhibitors in reporter cells. shares compounds with VDR inhibitor. VDR beta-lactamase reporter cells, FRET ratio; cells co-treated with VDR agonist LG190178. Potency, µM (titrated, usually from 46.1 µM), for inactives: at the top dose activity change, negative = inhibition, actives largely listed as inhibitors. 840 tested, 23% active. AID 602202; note: potency is the fitted concentration of half-maximal effect; % is set by controls: 0 for no effect and ±100 for the full control effect
VDR cytotox: counter-screen for vitamin D receptor inhibitors: cytotoxicity | Potency, µM (highest dose often 48.3 µM), without a hit: at the highest dose activity change, negative = cytotoxicity, usual class: cytotoxic | AID 602204 | shares compounds with VDR inhibitor | 840 tested, 18% active | cytotoxicity counter-screen, cell viability, qHTS;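 note: potency is the fitted concentration of half-maximal effect; plate controls were DMSO for no effect and high-concentration cycloheximide for full effect; nearly all actives have a fitted effect of over 75% in size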
* hit, by the source's call; [ ] = another dose, or the depositor's remark. Calls come from the whole dose curve; as a rule, active = well fitted curve in the direction sought with a large enough effect; inconclusive = small, poorly fitted or top-dose-only effect, or another doubt; inactive = no such curve, though single readings can be large; an effect the other way counts as inactive or inconclusive.

Screening CN1C(=O)NC(=O)/C(=C/c2ccc([N+](=O)[O-])s2)C1=O returned KAT2A inh -1%, TrxR1 substrate -5%, rTrxR1 inhibitor inconclusive, VDR inhibitor 45µM*, VDR inh confirm 8.4*, VDR FP fluor inconclusive, VDR bla reporter 11% and VDR cytotox inconclusive.
For O=c1oc2ccccc2c(O)c1[C@H]1c2ccc(O)cc2Oc2c1c(=O)oc1ccccc21 the results were KAT2A inh -16%, TrxR1 substrate -4%, rTrxR1 inhibitor -34%, VDR inhibitor 79µM*, VDR inh confirm 30*, VDR FP fluor inconclusive, VDR bla reporter 21µM* and VDR cytotox -31%.
`CCN1C[C@]2(COC(=O)c3ccccc3N3C(=O)C[C@H](C)C3=O)CC[C@H](OC)[C@@]34[C@@H]5C[C@H]6[C@H](OC)[C@H]5[C@](O)(C[C@@H]6OC)[C@@](O)([C@@H](OC)[C@@H]23)[C@@H]14` gave KAT2A inh -2% and VDR inhibitor -3%.
OCCN1CCN(CCCN2c3ccccc3Sc3ccc(C(F)(F)F)cc32)CC1 was read as KAT2A inh -9%, TrxR1 substrate 3%[57.1 µM], rTrxR1 inhibitor 2%[57.1 µM], VDR inhibitor -2% and USP1-UAF1 confirm inconclusive.
NNC(=O)CN1C(=O)CN=C(c2ccccc2)c2cc(Br)ccc21 was read as KAT2A inh -7%, TrxR1 substrate -1%[57.1 µM], rTrxR1 inhibitor -5%[57.1 µM] and VDR inhibitor 9%.
For CC(C)CN1CC[C@@]2(CCCN(C(=O)Oc3ccccc3)C2)C1 the results were KAT2A inh -5% and VDR inhibitor inconclusive.
CC1CC(O)[C@]2(O)[C@]13CC(=O)OC[C@@]2(C)[C@@](C)(O)C(=O)C3 (stereo not given in full) was read as KAT2A inh -3% and VDR inhibitor 13%.
COc1ccc(CN2C(=O)NC(=O)/C(=C/c3ccoc3)C2=O)cc1 was read as KAT2A inh inconclusive, TrxR1 substrate -4%, rTrxR1 inhibitor -21% and VDR inhibitor -18%.
NS(=O)(=O)c1ccc(-c2ccc(C=C3C(=O)NC(=O)NC3=O)o2)cc1 was read as KAT2A inh -12%, TrxR1 substrate -3%, rTrxR1 inhibitor -31%, VDR inhibitor 45µM*, VDR inh confirm inconclusive, VDR FP fluor inconclusive, VDR bla reporter 6% and VDR cytotox -9%.
`O=[N+]([O-])c1ccc(N2CCCCCC2)c2nonc12` gave KAT2A inh -5%, TrxR1 substrate -17%, rTrxR1 inhibitor inconclusive and VDR inhibitor 0%.
Screening CC(C)Nc1ccc(Nc2ccccc2)cc1 returned KAT2A inh -16%, TrxR1 substrate -5%, rTrxR1 inhibitor inconclusive, VDR inhibitor 40µM*, VDR inh confirm inconclusive, VDR FP fluor 7.1µM*, VDR bla reporter inconclusive and VDR cytotox inconclusive.
`O=[N+]([O-])c1ccc(Sc2nc3ccccc3o2)c([N+](=O)[O-])c1` gave KAT2A inh -9%, TrxR1 substrate 4%, rTrxR1 inhibitor 0.63µM*, VDR inhibitor 25µM*, VDR inh confirm 19*, VDR FP fluor 14µM*, VDR bla reporter inconclusive and VDR cytotox inconclusive.
`O=C1NC(=O)C(=Cc2ccc(-c3cc(Cl)ccc3[N+](=O)[O-])o2)C(=O)N1` gave KAT2A inh -13%, TrxR1 substrate 9%[57.1 µM], rTrxR1 inhibitor -46%, VDR inhibitor 79µM*, VDR inh confirm 3.4*, VDR FP fluor 25%, VDR bla reporter inconclusive and VDR cytotox inconclusive.
For CCN1C(=O)/C(=C\C(=O)c2cccs2)c2cc(Br)ccc21 the results were KAT2A inh -17%, TrxR1 substrate -5%, rTrxR1 inhibitor 18µM*, VDR inhibitor 35µM*, VDR inh confirm 6.7*, VDR FP fluor inconclusive, VDR bla reporter inconclusive and VDR cytotox inconclusive.
For CCC12C=CCN3CCC4(c5ccc(OC)cc5N(C)C4[C@@](O)(C(=O)OC)C1OC(C)=O)C32 (stereo not given in full) the results were KAT2A inh 2% and VDR inhibitor 10%.
CCN(CC)C(=O)N[C@H]1C=C2c3cccc4[nH]cc(c34)C[C@@H]2N(C)C1 was read as KAT2A inh -4%[21.4 µM], VDR inhibitor -9% and USP1-UAF1 confirm -9%.
For CCCCn1c(NC(=O)c2ccc(Br)o2)c(C(=O)OCC)c2nc3ccccc3nc21 the results were KAT2A inh -12%, TrxR1 substrate 36%, rTrxR1 inhibitor -12%, VDR inhibitor inconclusive, VDR inh confirm 2.5*, VDR FP fluor 1.4µM*, VDR bla reporter inconclusive and VDR cytotox inconclusive.
CCOc1cc(C=C2C(=O)NC(=O)NC2=O)cc([N+](=O)[O-])c1O was read as KAT2A inh -9%.
For CCC(Sc1ccccc1)C(=O)OC1CC2CCC(C1)N2C (stereo not given) the results were KAT2A inh -8% and VDR inhibitor -1%.
For CS(=O)(=O)c1ncc(Cl)c(C(=O)Nc2ccc3ccccc3c2)n1 the results were KAT2A inh -7%, TrxR1 substrate 8%, rTrxR1 inhibitor 13µM*, VDR inhibitor 13µM*, VDR inh confirm 8.4*, VDR FP fluor inconclusive, VDR bla reporter 16µM* and VDR cytotox inconclusive.
For O=CN1CCCCC1C1CC[C@H]2CCCCN2C1 (stereo not given in full) the results were KAT2A inh -1% and VDR inhibitor -4%.
Screening COc1ccc(-n2c(O)c(/C=C3\C=Nc4ccc(Br)cc43)c(=O)[nH]c2=O)c(OC)c1 returned KAT2A inh 6%, TrxR1 substrate -3%, rTrxR1 inhibitor inconclusive, VDR inhibitor 50µM*, VDR inh confirm 17*, VDR FP fluor inconclusive, VDR bla reporter inconclusive and VDR cytotox inconclusive.
`CC(C)C[C@H](NC(=O)[C@H](Cc1ccccc1)NC(=O)CNC(=O)[C@@H](NC(=O)[C@@H](N)Cc1ccc(O)cc1)[C@H](C)O)C(=O)N[C@H](C(=O)O)[C@H](C)O` gave KAT2A inh -11% and VDR inhibitor 0%.

Source: PubChem (National Center for Advancing Translational Sciences (NCATS))
